# Source: PubChem BioAssay (National Center for Advancing Translational Sciences (NCATS))
# Mito fusion yeast – qHTS Assay for Small Molecule Inhibitors of Mitochondrial Division or Activators of Mitochondrial Fusion. S. cerevisiae fusion-defective mutant growth rescue, CellTiterGlo 48 h. Potency, µM (top dose mostly 46.1 µM), inactives show at the highest dose growth rescue (activation), most hits filed as activators. hit rate 0.23% among 320,000; also: % of control where 0% means no effect; nearly all actives have a fitted effect of over 45% in size
#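 Compounds are tested for their ability to restore growth of mitochondrial fusion-defective yeast strains at non-permissive 37C in YPEG medium over 48 hours. Viability is quantified by luciferase luminescence.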
# TrxR1 inh – qHTS Assay for Inhibitors of Mammalian Selenoprotein Thioredoxin Reductase 1 (TrxR1): qHTS | Potency, µM (doses to about 114 µM), for inactives: at the top dose activity change, negative = inhibition, usual class: inhibitors | Thioredoxin reductase 1, cytoplasmic (Rattus norvegicus), O89049 | recombinant rTrxR1, NADPH fluorescence consumption, selenite substrate | AID 588453, 2011 | hit rate 1% among 390,000; also: % is scaled to controls: 0 for no effect and ±100 for the full control effect; nearly all actives have a fitted effect of over 65% in size
#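 Rat TrxR1 (90 nM in the dispensed reagent) was pre-reduced with 400 uM NADPH for 5 min at room temperature, then incubated with compound for 15 min. After 400 uM selenite was added, NADPH fluorescence (Ex 340/Em 450 nm) was followed for 8 min.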
# mIDH1 inhibitor – qHTS for Inhibitors of mutant isocitrate dehydrogenase 1 (IDH1): qHTS | IDH1-R132H enzyme, NADPH consumption, diaphorase/resazurin fluorescence | Potency, µM (top dose mostly 76.6 µM), without a hit: at the top dose activity change, negative = inhibition, actives largely listed as inhibitors | Isocitrate dehydrogenase [NADP] cytoplasmic (Homo sapiens), O75874 | hit rate 0.093% among 390,000; also: % is scaled to controls: 0 for no effect and ±100 for the full control effect; nearly all actives have a fitted effect of over 65% in size
# Target sequence (O75874 whole entry R132H, stated change not applied): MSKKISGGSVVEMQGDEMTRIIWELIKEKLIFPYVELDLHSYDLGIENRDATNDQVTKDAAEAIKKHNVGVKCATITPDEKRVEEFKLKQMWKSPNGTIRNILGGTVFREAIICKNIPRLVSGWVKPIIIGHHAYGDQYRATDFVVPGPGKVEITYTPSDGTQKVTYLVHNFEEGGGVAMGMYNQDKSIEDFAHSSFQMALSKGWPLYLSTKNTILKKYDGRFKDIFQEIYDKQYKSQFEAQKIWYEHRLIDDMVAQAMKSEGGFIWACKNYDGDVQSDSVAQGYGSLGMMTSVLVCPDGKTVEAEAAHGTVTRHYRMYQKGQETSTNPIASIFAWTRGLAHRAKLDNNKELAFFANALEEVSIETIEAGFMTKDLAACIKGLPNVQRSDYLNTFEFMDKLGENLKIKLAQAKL
#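 IDH1-R132H (0.5 ug/mL) preincubated 30 min with compound, then NADPH (0.016 mM) and alpha-KG (2 mM) added; 80 min at RT, pH 7.5. Remaining NADPH coupled via diaphorase/resazurin to fluorescence (540/590 nm); concentration-response curves normalized to no-enzyme control.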
# A549 tox-1 – Nrf2 qHTS screen for inhibitors: counterscreen for cytotoxicity | hit rate 0.16% among 390,000 | AID 504648, 2011 | A549 ARE-Fluc cells, CellTiter-Fluor viability, 18-24 h | Potency, µM (highest dose often 46 µM), inactives show top-dose activity change, negative = cytotoxicity, most hits filed as inhibitors; also: % is scaled to controls: 0 for no effect and ±100 for the full control effect
#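 A549 ARE_Fluc cells in 5% FBS OPTI-MEM were exposed to compounds in concentration-response for 18-24 h at 37 deg C. Viability was read by CellTiter-Fluor fluorescence (Ex 405/Em 525) after 30 min, before the luciferase read.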
# TrxR1 substrate – qHTS Assay for Substrates of Mammalian Selenoprotein Thioredoxin Reductase 1 (TrxR1): qHTS; purified TrxR1 substrate turnover, NADPH consumption readout; Potency, µM (top dose mostly 114 µM), without a hit: top-dose activity change, negative = substrate turnover; hit rate 0.01% among 390,000; AID 588456, 2011; also: % is scaled to controls: 0 for no effect and ±100 for the full control effect; nearly all actives have a fitted effect of over 50% in size
#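 Rat TrxR1, dispensed at 90 nM, was prereduced with 400 uM NADPH (final) for 5 min at ~22 deg C, then incubated with compound 15 min before 400 uM selenite. A first-read NADPH fluorescence drop versus no-compound background flagged substrates.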
# Nrf2 inh – Nrf2 qHTS screen for inhibitors. A549 ARE-Fluc reporter, luciferase luminescence, 18-24 h. Potency, µM (series often up to 46 µM), inactives show at the top dose activity change, negative = inhibition, hits mostly inhibitors. hit rate 2.1% among 360,000. AID 504444, 2011; also: % is scaled to controls: 0 for no effect and ±100 for the full control effect; nearly all actives have a fitted effect of over 60% in size
#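 Concentration-response testing used A549 ARE_Fluc cells at 5000 cells/well. Following an 18-24 h compound incubation, viability was read by fluorescence (Ex 405/Em 525) and luciferase output by luminescence.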
# FLuc counter 3 – Nrf2 qHTS screen for inhibitors: Purified Fluc Biochemical Counterscreen for Hit Validation; AID 720522, 2013; Potency, µM (series often up to 57.5 µM), inactives show at the top dose activity change, negative = inhibition, usual class: inhibitors; purified firefly luciferase, luminescence inhibition; shares compounds with Nrf2 inh; hit rate 4% among 1,400; also: % is scaled to controls: 0 for no effect and ±100 for the full control effect; nearly all actives have a fitted effect of over 65% in size
# A549 tox-2 – Nrf2 qHTS screen for inhibitors: A549 ARE-Fluc Cytotoxicity Counterscreen for Hit Validation | Potency, µM (series often up to 46.1 µM), for the others: at the top dose activity change, negative = cytotoxicity, most hits filed as inhibitors | shares compounds with Nrf2 inh | A549 ARE-Fluc cells, cytotoxicity counterscreen | hit rate 2% among 1,400;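 also: cells exposed to compounds for 18 to 24 hours; % is scaled to controls: 0 for no effect and ±100 for the full control effect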
# ARE-Fluc inh – Nrf2 qHTS screen for inhibitors: Nrf2 A549 ARE-Fluc Confirmation Assay for Hit Validation. shares compounds with Nrf2 inh. A549 ARE-firefly luciferase reporter, luminescence. Potency, µM (titrated, usually from 46.1 µM), without a hit: at the top dose activity change, negative = inhibition, most hits filed as inhibitors. hit rate 74% among 1,400; also: % is scaled to controls: 0 for no effect and ±100 for the full control effect; nearly all actives have a fitted effect of over 65% in size
# * = called active by the depositor; ? = inconclusive; / = no result shown; [ ] = dose if it differs, or a comment. Only some compounds are listed: those with a hit (about 3.1% of all), similar ones and a draw of the others. Calls follow the shape of the dose curve; as a rule, active = well fitted curve in the direction sought with a large enough effect; inconclusive = small, poorly fitted or top-dose-only effect, or another doubt; inactive = no such curve, though single readings can be large; an effect the other way counts as inactive or inconclusive. Potency is read from the fitted curve at half-maximal effect.
SMILES,Mito fusion yeast,TrxR1 inh,mIDH1 inhibitor,A549 tox-1,TrxR1 substrate,Nrf2 inh,FLuc counter 3,A549 tox-2,ARE-Fluc inh
O=c1cc(N2CCN(c3cccc(Cl)c3)CC2)[nH]c(=O)n1C1CCCCC1,0.3%,28.4%,2.7%,?,8.5%,?,-1.1%,?,/
O=C(OCCOc1ccc(Cl)cc1)c1cc(S(=O)(=O)N2CCCCC2)ccc1N1CCOCC1,/,38.1%,-1.6%,-13.9%,9.6%,8.2µM*,4.0%,-10.3%,8.2µM*
N#CC1=C(N)Oc2ccc3ccccc3c2C1c1cccnc1 (stereo unspecified),0.9%,8.8%,-5.9%,-10.2%,-1.6%,?,/,/,/
CC(C(=O)Nc1ccc(O)cc1)c1cccc(C(=O)c2ccccc2)c1 (stereo unspecified),3.8%,10.8%[57.1 µM],-0.3%,-25.9%,-0.7%[57.1 µM],9.2µM*,-14.9%,2.0%,?
COc1ccc(N(Cc2ccccc2)C(=O)CSc2nnc(Cn3nnc4ccccc43)o2)cc1,5.7%,21.9%,-0.4%,-20.6%,0.1%,?,/,/,/
N#CN=c1snc(-c2ccccc2)n1-c1ccc(Br)cc1,/,10.1%[0.0914 µM],/,0.6%,8.4%[0.0914 µM],28.2%,/,/,/
Cc1cc(C(=O)NC2CCCc3c2cnn3-c2cccc(C)c2C)n(C)n1 (stereo unspecified),1.7%,4.8%,14.4%,-20.7%,5.0%,0.206µM*,-0.7%,?,0.0206µM*
Cc1cc(C(=O)OCC(=O)N2CC(=O)Nc3ccccc32)c(C)n1-c1ccc(F)cc1,3.1%,-2.0%,11.0%,?,-1.1%,9.2µM*,-15.8%,0.6%,16.4µM*
O=C(Nc1ccc(Oc2cccnc2)nc1)c1ccc(C(F)(F)F)cc1,-8.1%,15.1%,0.0%,0.1%,-2.3%,5.8µM*,?,-5.0%,4.61µM*
COC(=O)c1ccccc1NC(=O)Cn1c(=O)cc(C)c2c(C)nn(C)c21,/,10.2%[57.1 µM],2.5%,-1.2%,-1.3%[57.1 µM],8.5%,/,/,/
COc1ccccc1C(=O)NC(=S)Nc1ccc(Cc2ccncc2)cc1,?,3.4%,-4.4%,-13.7%,0.2%,5.8µM*,-1.0%,0.3%,20.6µM*
Cc1c(Cl)cccc1NC(=O)Nc1c[nH]c(=O)[nH]c1=O,/,9.1%[57.1 µM],-7.1%,-6.3%,-1.2%[57.1 µM],-13.2%,/,/,/
CC1(C)O[C@@H]2C[C@H]3[C@@H]4CCC5=CC(=O)CC[C@]5(C)[C@@]4(F)[C@@H](O)C[C@]3(C)[C@]2(C(=O)CCl)O1,1.4%,6.2%,15.5%,-12.1%,12.8%,0.0116µM*,3.4%,-10.6%,0.0082µM*
COc1ccc(-n2cc(-c3ccc(C)cc3)[n+]3c2SCC3)cc1,-6.9%,-11.9%,-0.4%,?,-8.6%,9.2µM*,2.1%,-7.3%,5.17µM*
COc1ccc(Nc2nnc(SC(C(=O)Nc3cc(C)ccc3C)c3ccccc3)s2)cc1 (stereo unspecified),-0.9%,13.2%,3.2%,-15.6%,1.1%[57.1 µM],8.2µM*,-0.3%,-6.1%,-25.0%
CN(C)c1ccc(-c2c(C3C4C=CCCC4(C)C(=O)N3Cc3ccccc3)ccc3ccccc23)cc1 (stereo unspecified),/,2.8%,/,0.0%,-7.3%,-22.1%,/,/,/
O=C(CN1C(=O)c2ccccc2S1(=O)=O)c1ccc2c(c1)OCCO2,2.4%,16.3%,8.1%,12.0%,-0.5%,0.0731µM*,-21.8%,11.0%,5.17µM*
COCCNC(=O)C1CCN(C(=O)c2cc3sccc3n2Cc2ccc(Cl)cc2)CC1,/,-1.9%,-13.3%,?,-5.2%,8.2µM*,2.8%,-23.6%,5.8µM*
O=C(NCc1ccco1)c1nc2c(nnn2Cc2ccccc2Cl)c(=O)[nH]1,0.2%,0.5%,-3.4%,?,2.7%,4.61µM*,-5.9%,?,6.51µM*
COc1ccccc1/C=C/c1nc2ccccc2[nH]1,/,6.7%,/,/,25.6%,/,/,/,/
Cc1cc[n+](CCC2CCCCC2)c2ccccc12,/,22.2%,/,/,15.9%,/,2.2%,-9.9%,?
O=C(Nc1cccc(S(=O)(=O)Nc2ccc(Cl)cc2)c1)c1ccccn1,?,15.4%,-2.4%,?,-2.5%,8.2µM*,-8.6%,3.7%,/
O=C(/C=C/c1ccc(S(=O)(=O)N2CCOCC2)cc1)N1CCN(c2ccccc2)CC1,6.8%,12.3%,-4.2%,1.1%,-8.0%,5.8µM*,1.5%,-0.3%,?
COc1ccc(C2Nc3ccccc3C(=O)N2CCCN(C)C)cc1COc1ccc(NC(C)=O)cc1 (stereo unspecified),/,/,/,1.2%,/,-4.4%,/,/,/
COc1ccc(C2=Nn3c(nnc3-c3cc(OC)ccc3OC)SC2)cc1,/,/,/,-10.2%,/,?,/,/,/
Cc1ccc(Cl)cc1NC(=O)/C(C#N)=C/c1c(C)n(Cc2ccccc2)c2ccccc12,/,11.6%,-2.4%,2.6%,0.2%,-9.9%,/,/,/
